Screens deposited in PubChem BioAssay by several laboratories.
This is a sample that favours compounds with a hit; in the whole collection about 1.9% have one here.
PERK inhibitor: inhibitors of human PERK kinase. hit rate 0.17% among 220,000. Q9NZJ5. CHO PERK-DD fusion, SEAP luminescence translation reporter. inhibition, % at 5.6 µM. AID 1416;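 active = inhibition above the mean inhibition of all tested compounds plus 3 SD, set separately per screening campaign, cut at about 2.9% in these data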;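 note: PERK kinase domain activated by AP20187 dimerizer at 100 nM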
PABP polyA inh: blocks human PABP binding to poly(A) RNA; hit rate 1% among 290,000; P11940; AID 2014; inhibition, % at 35 µM; fluorescence polarization;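 note: calls also rest on retests at 20 µM and on dose response follow-up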
MLLE-PAM2 inh: blocks PAM2 peptide binding to the PABP1 MLLE domain; inhibition, % at 20 µM; AID 588489; P11940; GST-MLLE / FITC-PAM2 fluorescence polarization; hit rate 0.36% among 360,000; in the data active = inhibition above about 35%, passing the limit was not always enough
eIF4H inh: inhibitors of RNA binding by human eIF4H; eIF4H fluorescence polarization binding assay; Q15056; hit rate 0.94% among 290,000; inhibition, % at 35 µM; AID 2012;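 note: calls also rest on retests at 20 µM and on dose response follow-up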
GRK2 inh: inhibitors of human GRK2 displacing RNA aptamer; inhibition of aptamer binding, % at 10 µM; AID 488847; hit rate 0.59% among 330,000; bead flow cytometry, FAM-aptamer displacement from GRK2;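 active = inhibition of aptamer binding above 40%, roughly 3 SD of noise, on plates passing a quality check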;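 note: median bead fluorescence of bound FAM aptamer so fluorescent compounds give negative values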
Of the large screens only hits and unclear results are named; the others gave an inactive call; ! = not active in a repeat. Unless noted, the rule behind the calls is not given here.

Cc1ccccc1Nc1nnc(SCC(=O)NC(=O)NCc2ccco2)s1	eIF4H inh 59
CC(C)Cn1c(N)c(C(=O)COC(=O)C2CC(=O)N(c3ccc4c(c3)OCCO4)C2)c(=O)n(C)c1=O (stereo not given)	none (no result: PERK inhibitor, PABP polyA inh, eIF4H inh)
COCCCNC(=O)c1c(N)n(-c2ccccc2)c2nc3ccccc3nc12	none
CCc1cc(SC#N)cc(C)c1NC(=O)CCl	MLLE-PAM2 inh 40
CCCCC[C@H](O)/C=C/[C@H]1C=CC(=O)[C@@H]1C/C=C\CCCC(=O)O	PABP polyA inh active (no result: MLLE-PAM2 inh, GRK2 inh)
Cc1cc(C)c(NS(=O)(=O)c2ccc3c(c2)oc(=O)n3C)c(C)c1	none (no result: PERK inhibitor, PABP polyA inh, eIF4H inh, GRK2 inh)
CNC(=O)CSc1nc2nn(-c3ccccc3)c(=O)c-2c2n1CCCCC2	none
O=C(NCc1cccnc1)c1[nH]c(C(F)(F)F)nc1-c1ccccc1	none (no result: PERK inhibitor, PABP polyA inh, eIF4H inh, GRK2 inh)
COc1ccc(OC)c(NC(=O)Nc2nnc(N3CCCCC3C)s2)c1 (stereo not given)	none
O=C1CCC(C(=O)OCC(=O)Nc2cc(Cl)ccc2F)=NN1	none (no result: PERK inhibitor, PABP polyA inh, eIF4H inh)
O=C(c1ccc(S(=O)(=O)N2CCCCCC2)cc1)N1CCN(c2ccccc2)CC1	none (no result: PERK inhibitor)
Cc1cc(C)c(NC(=O)CNC(=O)COC(=O)C2=COCCO2)c(C)c1	none (no result: PERK inhibitor, PABP polyA inh, eIF4H inh)
Cc1nn(-c2ccccc2)c(Oc2ccccc2)c1C=O	PABP polyA inh 88.1, eIF4H inh active
COc1ccc(S(=O)(=O)N(C)C[C@H]2Oc3c(NC(=O)NC(C)C)cccc3C(=O)N([C@H](C)CO)C[C@@H]2C)cc1	none (no result: PERK inhibitor, PABP polyA inh, eIF4H inh)
Nc1cc(S(=O)(=O)O)cc2ccc(S(=O)(=O)O)cc12	none (no result: PERK inhibitor, PABP polyA inh, eIF4H inh, GRK2 inh)
CCC(=O)c1ccc(NC(C)=O)cc1O	PABP polyA inh 50.6, eIF4H inh 76.9
S=C(Nc1ccc(Br)cc1Cl)Nn1cnnc1	MLLE-PAM2 inh 37
CC(=O)Nc1ccc(S(=O)(=O)N2CCC(N3CCCCCC3)CC2)cc1	none (no result: PERK inhibitor)
O=C(NC(=S)Nc1ccc2c(c1)C(=O)c1ccccc1C2=O)c1ccc(F)cc1	PABP polyA inh 10 (no result: MLLE-PAM2 inh)
c1ccc2c(c1)CCCN2Cc1nnc2n1CCCCC2	PABP polyA inh 77, eIF4H inh 61
Cc1nc(Cl)c(C(=O)NC(C)(C)C)c(C)c1Cl	none
COc1ccccc1/C=c1\sc2nc(-c3cccs3)nn2c1=O	none (no result: PABP polyA inh, MLLE-PAM2 inh, eIF4H inh, GRK2 inh)
Cc1cc(C)n2nc(SCc3cc(=O)oc4ccc5ccccc5c34)nc2n1	MLLE-PAM2 inh 40.2
CCCc1nc2c(=O)n(C)c(=O)[nH]c2n1C	PABP polyA inh 59, eIF4H inh 53
O=C(c1cc(S(=O)(=O)N2CCOCC2)ccc1F)N(Cc1nnc(-c2ccccc2Cl)o1)C1CC1	none (no result: PERK inhibitor, PABP polyA inh, eIF4H inh)
CC(C(=O)NC(C)(C)C)N(C(=O)CS(=O)CC(=O)Nc1ccc(F)cc1)C1CCCC1 (stereo not given)	none (no result: PERK inhibitor)
CN1c2ccccc2C(O)=C(C(=S)Nc2ccc(F)c(Cl)c2)S1(=O)=O	MLLE-PAM2 inh 48
S=c1[nH]c2ccccc2n2c(=S)[nH]nc12	MLLE-PAM2 inh 41 (no result: PERK inhibitor)
O=C(CN(Cc1ccc(F)cc1)S(=O)(=O)c1ccc(S(=O)(=O)N2CCOCC2)cc1)Nc1ccccc1	none
O=C1NC(=S)N/C1=C/c1ccc2c(c1)OCO2	PABP polyA inh 72 (no result: PERK inhibitor)
C/C(=N\NC(=O)Cc1csc(N2CCOCC2)n1)c1ccccc1	none
COc1ccc(/C(N)=N/OC(=O)C2CCCCC2)cc1	none (no result: PERK inhibitor)
Cc1ccc(S(=O)(=O)N(C)C)cc1NC(=O)COC(=O)c1ccc2c(c1)OCO2	none
COc1cc(C(=O)Nc2ccc(N3CCCS3(=O)=O)cc2)c([N+](=O)[O-])cc1OC	none (no result: PERK inhibitor, PABP polyA inh, eIF4H inh)
CCOC(=O)c1nc2sc3c(c2c(=O)[nH]1)CCCC3	PABP polyA inh 5.5, eIF4H inh inconclusive
COc1ccc(-n2nc3ccc(N)cc3n2)cc1Cl	PABP polyA inh 15, eIF4H inh 55 (no result: PERK inhibitor)
COc1cc(C2Nc3ccc4ccccc4c3C3=C2C(=O)CC(C)(C)C3)ccc1OCC(=O)O (stereo not given)	none (no result: PERK inhibitor)
COCCn1c(SCC(=O)Nc2cccnc2Cl)nc2cc(Cl)ccc2c1=O	none (no result: PERK inhibitor, PABP polyA inh, eIF4H inh)
O=C(COC(=O)c1nc(Cl)ccc1Cl)NCc1ccc(Cl)cc1	none (no result: PERK inhibitor, PABP polyA inh, eIF4H inh)
CC(=O)Nc1cc(-c2cccc(C(=O)NCCN(C)C)c2)cn2c(-c3cccc(C(F)(F)F)c3)cnc12	none (no result: PERK inhibitor, PABP polyA inh, eIF4H inh, GRK2 inh)
COc1ccc(-n2nnnc2SCC(=O)NNC(=O)c2ccc([N+](=O)[O-])cc2)cc1	PABP polyA inh active, eIF4H inh 63.3
Cc1ccc(C(CC(=O)O)NC(=O)c2ccc(S(=O)(=O)N3CC(C)OC(C)C3)cc2)cc1 (stereo not given)	none (no result: PERK inhibitor, PABP polyA inh, eIF4H inh)
COc1ccc2[nH]c(=O)c(CN(C(=O)C(C)C)c3ccccc3OC)cc2c1	none (no result: PERK inhibitor, GRK2 inh)
O=C(Cc1csc(N2CCOCC2)n1)N/N=C/c1ccc(O)c(O)c1O	PABP polyA inh 5.3 (no result: GRK2 inh)
O=C1C2CCCCN2C(=O)N1CCN1CCN(c2cccc(Cl)c2)CC1 (stereo not given)	none (no result: PERK inhibitor, PABP polyA inh, eIF4H inh, GRK2 inh)
N#C/C(=C\c1ccccc1[N+](=O)[O-])C(=O)NC1CCCCC1	MLLE-PAM2 inh 54.7
COc1cc(-c2nnc(SCC(=O)c3cc(C)n(CC4CCCO4)c3C)o2)cc(OC)c1OC (stereo not given)	PABP polyA inh 106.8, eIF4H inh 69.7
COc1ccc(CCN2CC(C(=O)N(C)Cc3ccccc3OC)CCC2=O)cc1 (stereo not given)	none (no result: PERK inhibitor)
COc1ccc(/C=C2\Sc3ccc(C(=O)N4CCCC4)cc3N(C)C2=O)cc1OC	MLLE-PAM2 inh 38.2 (no result: PERK inhibitor, PABP polyA inh, eIF4H inh)
CCN(CC)c1c(C)nc2ccc(C(=O)N3CCN(C(=O)c4ccco4)CC3)cn12	none (no result: PERK inhibitor, PABP polyA inh, eIF4H inh, GRK2 inh)
Nc1c(/C=C2/C=CC(=O)C(O)=C2)c(=O)nc2sc(CC(=O)N3CCCC3)nn12	PABP polyA inh 21.8, eIF4H inh 55.2 (no result: PERK inhibitor)
Cc1ccc(-n2nc3ccc(NC(=S)NC(=O)/C=C/c4ccco4)cc3n2)cc1	PABP polyA inh active
Cc1nc(N2CCN(C(=O)c3ccco3)CC2)c2c3c(sc2n1)CC(C)CC3 (stereo not given)	none
Oc1ccc2ccccc2c1C=Nc1ccc(Cl)cn1	PABP polyA inh active, eIF4H inh 85
S=c1[nH]nc2ccc3ccccc3n12	none (no result: PERK inhibitor, PABP polyA inh, eIF4H inh, GRK2 inh)
COC(=O)CN(C)C(=O)c1ccc(OC2CCN(S(=O)(=O)N(C)C)CC2)cc1	none (no result: PERK inhibitor)
CC(=O)Nc1cccc(Cn2cccn2)c1	none (no result: MLLE-PAM2 inh, GRK2 inh)
O=C(CN(Cc1ccc(F)cc1)C(=O)CCC(=O)Nc1ccccn1)NCc1ccc(F)cc1	none (no result: PERK inhibitor)
Cn1c(=S)ccc2ccccc21	none
O=C(CSc1nc(O)c(Cc2ccccc2)c(=O)[nH]1)Nc1nnc(SCc2ccccc2)s1	MLLE-PAM2 inh 36.9
